Results as given in PubChem BioAssay (NCATS).
Results filed as inconclusive are left out. Where a call stands in place of a potency, no number is given. Activity calls are given as the source filed them. Calls follow the shape of the dose curve; as a rule, active = well fitted inhibition curve with a large enough effect; inconclusive = small, poorly fitted or top-dose-only effect; inactive = flat fitted curve, though single readings scatter.

Test system: CRL-7250
Experiment: qHTS assay to identify novel small-molecules to repurpose for Merkel cell carcinoma treatment (AID 1296009); also: nearly all actives have a fitted effect of over 60% in size
Settings: MCC and control cell lines, CellTiter-Glo viability, 72 h; series mostly up to 92 µM
Summary of the method: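 qHTS format: cells treated with library compounds in DMSO across 8 (NPC) or 11 (MIPE) concentrations. Readout after 72 hr at 37 degree celsius was CellTiter-Glo luminescence.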

| Compound | Potency | outcome |
| --- | --- | --- |
| Fc1ccc(-c2nc(C3CCNCC3)sc2-c2ccnc(NC3CC3)n2)cc1 | inactive | – |
| CC[C@H]1OC(=O)[C@H](C)[C@@H](OC2C[C@@](C)(OC)[C@@H](O)[C@H](C)O2)[C@H](C)[C@@H](OC2O[C@H](C)C[C@H](NC)[C@H]2O)[C@](C)(O)C[C@@H](C)CN(C)[C@H](C)[C@@H](O)[C@]1(C)O (stereo not given in full) | inactive | – |
| CC1CCCCCCCc2cc(O)cc(O)c2C(=O)O1 (stereo not given) | inactive | – |
| C[C@H]1[C@H](C)CC[C@]2(C(=O)O)CC[C@]3(C(=O)O)C(=CCC4[C@@]5(C)CC[C@H](O[C@@H]6O[C@@H](C)[C@H](O)[C@@H](O)[C@H]6O)C(C)(C)C5CC[C@]43C)[C@H]12 (stereo not given in full) | inactive | – |
| Clc1cccc(COc2cncc(N3CCNCC3)n2)c1 | inactive | – |
| C[C@@H]1C[C@H]2OC(=O)[C@@]3(C)CCC[C@](C)(C23)[C@@]1(O)CCC1=CC(=O)OC1O (stereo not given in full) | inactive | – |
| CC1CCC2(CO)C(C(=O)O)=CCCC2C1(C)CCc1ccoc1 (stereo not given) | inactive | – |
| C#Cc1cnc2[nH]c(=O)n(C(CC)CC)c2n1 | inactive | – |
| OC[C@H]1O[C@@H](OCCc2ccccc2)[C@H](O[C@@H]2OC[C@@H](O)[C@H](O)[C@H]2O)[C@@H](O)[C@@H]1O | inactive | – |
| Cc1cc(C(=O)N2Cc3cnn(C)c3Nc3ccccc32)ccc1CNC(=O)N1CCN(Cc2cc(O)cc(O)c2)CC1 | inactive | – |
| C=C1CCC[C@]2(C)C[C@]3(O)OC(=O)C(C)=C3C[C@@H]12 | inactive | – |
| Nc1ncnc2c1ncn2[C@H]1O[C@@H](C(=O)N2CCN(CC(=O)Nc3cccc4c3CNC4=O)CC2)[C@H](O)[C@@H]1O | inactive | – |
| C=C(C(=O)O)[C@@H]1CC[C@H](C)[C@@H]2CC(=O)C(C)=C2C1 | inactive | – |
| CC/C(=C(\c1ccc(O)cc1)c1ccc(OCCNC)cc1)c1ccccc1 | inactive | – |
| CCc1cc(CC[C@]2(C3CCCC3)CC(O)=C(Cc3nc4nc(C)cc(C)n4n3)C(=O)O2)cc(CC)n1 | inactive | – |
| H-DPPDPDRFYGMM-NH2 | inactive | – |
| O=C(Cc1ccc(Cl)cc1)Nc1cnccc1C(=O)O | inactive | – |
| CC12CCC(=O)C=C1C(O)CC1C2C(O)CC2(C)C1CC[C@]2(O)C(=O)CO (stereo not given in full) | – | inactive [at 9.27 µM] |

| Compound | Potency | outcome |
| --- | --- | --- |
| CC(C)C1(O)NC(=O)C(CC2(O)c3ccccc3N3C(=O)C(C)(C)NC32)n2c1nc1ccccc1c2=O (stereo not given) | inactive | – |
| COC(=O)c1[nH]c(=O)c2ccccc2c1-c1ccc[nH]1 | inactive | – |
| CO[C@H]1O[C@@H]2O[C@@]3(C)CCC4[C@H](C)CCC([C@H]1C)[C@]42OO3 (stereo not given in full) | inactive | – |
| FC(F)(F)c1cc(C(F)(F)F)c2ccc3nc(-c4nnco4)cn3c2n1 | inactive | – |
| O=C(O)c1ccccc1NC(=O)N1CCC(c2ccccc2C(F)(F)F)CC1 | inactive | – |
| C[C@@H]1C[C@@H](O)[C@@]2(CO)C(CO)=CCC[C@@H]2[C@@]12C[C@@H](c1ccoc1)OC2=O | inactive | – |
| Cc1ccnn1-c1ccc(C(=O)N2CCN(S(=O)(=O)c3ccc(Cl)c(C(F)(F)F)c3)CC2)cc1 | inactive | – |
| C=C(C)[C@@H](C)[C@H]1O[C@]23C[C@]4(CO2)C(CCC2[C@@]5(C)CC[C@H](O[C@@H]6OC[C@H](O)[C@H](O[C@@H]7O[C@H](CO)[C@@H](O)[C@H](O)[C@H]7O)[C@H]6O[C@@H]6O[C@@H](CO)[C@H](O)[C@H]6O)C(C)(C)C5CC[C@]24C)C3[C@@](C)(O)[C@@H]1OC(C)=O (stereo not given in full) | – | inactive [at 9.27 µM] |
| C=C(C)[C@@H]1CC[C@](C)(O)[C@@H](OC(=O)c2ccccc2)C1 | inactive | – |
| CC(=O)N(O)CCCCCN1C(=O)CCC1=O | inactive | – |
| O=C(O)CCc1cc2ccoc2cc1O[C@@H]1O[C@H](CO)[C@@H](O)[C@H](O)[C@H]1O | inactive | – |
| C=C(C(=O)O)C1CC(O)C2(C)CCCC(C)(O)C2C1 (stereo not given) | inactive | – |
| Cc1ccc(Nc2nnc(-c3ccc([N+](=O)[O-])cc3)o2)cc1Cl | inactive | – |
| CC(C)(OC1OC(CO)C(O)C(O)C1O)C1CCC(O)(CO)C2CC(=O)C(C)(O)C2C1 (stereo not given) | inactive | – |
| CC(C)C(C(=O)N(C)C(C)C(N)=O)N(C)C(=O)C1CCCN1C(=O)/C=C/C=C/C(O)C(C)O (stereo not given) | inactive | – |
| COc1cc2c(c(O)c1OC/C=C(\C)CC/C=C(/C)CCC=C(C)C)CN(C(CCC(=O)O)C(=O)O)C2=O (stereo not given) | inactive | – |
| C[C@@H]1CC[C@]2(C(=O)O[C@@H]3O[C@H](CO)[C@@H](O)[C@H](O)[C@H]3O)CC[C@]3(C)C(=CCC4[C@@]5(C)C[C@@H](O)[C@H](O)[C@@](C)(C(=O)O[C@H]6[C@H](O)C[C@@]7(C)C(CC[C@]8(C)C7CC=C7[C@H]9[C@](C(=O)O[C@@H]%10O[C@H](CO)[C@@H](O)[C@H](O)[C@H]%10O)(CC[C@@H](C)[C@@]9(C)O)CC[C@]78C)[C@@]6(CO)C(=O)O)C5CC[C@]43C)[C@@H]2[C@]1(C)O (stereo not given in full) | – | inactive [at 9.27 µM] |
